# D2 ag-1: human D2 receptor agonism in beta-arrestin assay; DiscoveRx PathHunter D2 beta-arrestin, luminescence, 90 min; 100% = 57 uM dopamine signal; hit rate 0.084% among 360,000; activation, % (test concentration not listed); in the data active = activation above about 40%
# Target sequence (P14416 whole entry, looked up): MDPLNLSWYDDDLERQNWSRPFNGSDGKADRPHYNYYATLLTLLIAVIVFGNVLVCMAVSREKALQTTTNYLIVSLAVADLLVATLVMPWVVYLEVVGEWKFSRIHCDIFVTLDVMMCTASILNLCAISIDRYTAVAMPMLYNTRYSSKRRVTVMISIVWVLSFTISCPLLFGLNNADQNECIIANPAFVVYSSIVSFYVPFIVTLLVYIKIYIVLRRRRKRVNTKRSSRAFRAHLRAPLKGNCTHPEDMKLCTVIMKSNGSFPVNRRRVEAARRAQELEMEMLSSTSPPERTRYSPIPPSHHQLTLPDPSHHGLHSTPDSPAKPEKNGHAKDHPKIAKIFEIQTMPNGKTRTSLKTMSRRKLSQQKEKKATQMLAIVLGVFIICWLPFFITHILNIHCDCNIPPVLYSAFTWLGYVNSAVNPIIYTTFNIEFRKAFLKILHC
#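 Agonist mode: compounds alone added to overnight-plated D2 PathHunter cells for 90 min at 37 C, with 57 uM final dopamine (EC100) defining full response. Beta-arrestin recruitment detected by chemiluminescent reagent, read after 1 h at ambient temperature.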
# D2 PAM-1: positive allosteric modulators of human D2 dopamine receptor; P14416; HEK293 T-REx D2, calcium flux, EC20 dopamine potentiation; hit rate 0.34% among 340,000; AID 485347; potentiation, % at 10 µM;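 active = potentiation over 3 SD above the plate norm, cut at about 30% in these data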; also: 0% is about no effect
#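 Tetracycline-induced HEK293 T-REx cells force-coupled to calcium signalling expressed D2; compounds were pin-added after a 10 s baseline, read kinetically 180 s, then an EC20 dopamine challenge followed with a further 180 s calcium read.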
# D2 ag-2: activates the human D2 dopamine receptor | P14416 | hit rate 0.53% among 340,000 | HEK293 T-REx D2 cells, calcium flux agonist mode | activation, % at 2 µM | AID 485358;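 active = activation over 3 SD above normal in the single-dose calcium agonist read, cut at about 30% in these data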; also: 0% is about no effect
#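 Tetracycline-induced HEK293 T-REx cells with force-coupled D2 receptor, plated overnight at 30 C, loaded with no-wash calcium dye. After a 10 s baseline, compound was pin-added and calcium flux read kinetically for 180 s; calcium rises flagged agonists.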
# D2 PAM-2: human D2 receptor positive allosteric modulation. AID 624464. potentiation, % (test concentration not listed). hit rate 0.23% among 360,000. DiscoveRx D2 beta-arrestin cells, luminescence, 90 min; 100% = 57 uM dopamine signal; in the data active = potentiation above about 50%
#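 D2 cells co-treated with compound plus 50 nM dopamine (EC20) for 90 min at 37 deg C to detect potentiation. Beta-arrestin recruitment was read as enzyme-fragment luminescence after 1 h at ambient temperature. Full response was set by 57 uM dopamine.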
# D2 antagonist: D2 dopamine receptor (human) antagonism. P14416. HEK293 TREx D2 cells, calcium flux, dopamine EC80. inhibition, % at 10 µM. hit rate 2% among 340,000. AID 485344; in the data active = inhibition above about 30%; inactive = below that, where a call was filed; also: 0% is about no effect
#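 Dopamine at EC80 is the agonist stimulus; test compounds precede it by 180 s. Calcium flux read kinetically in a force-coupled, inducible HEK293 T-REx D2 cell line.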
# An asterisk follows results filed as active; ? = inconclusive; . = not tested or not shown; ! = not confirmed by another sample. Only some compounds are listed: those with a hit (about 2.4% of all), similar ones and a draw of the others.
SMILES,D2 ag-1,D2 PAM-1,D2 ag-2,D2 PAM-2,D2 antagonist
CC(C)CCNC(=O)C1CCN(C(=O)N2CCOc3ccc(Cl)cc32)CC1,.,2,0,.,.
C=CCN(c1ccccc1)S(=O)(=O)c1cccc(C(=O)NC2CCN(Cc3ccccc3)CC2)c1,-4,-10,0,-32,66*
COc1ccc(S(=O)(=O)Nc2c(O)ccc3ccccc23)cc1OC,?,.,.,107*,.
COc1ccc(NC(=O)C2CC(=O)N(c3cccc(C)c3C)C2)cc1 (stereo not given),-3,-13,0,-9,31*
Cc1nc2cccnc2n1C1CCN(S(C)(=O)=O)CC1,.,13,.,.,.
CCOc1ccccc1NC(=O)CCNS(=O)(=O)c1cccc2nonc12,-5,0,1,-9,-19
Cc1cc(=O)[nH]c(NN=C2CCC(C(C)(C)C)CC2)n1 (stereo not given),-2,32*,1,-9,2
O=C(Cn1c(=O)nc(-c2ccccc2)c2cc(Cl)ccc21)NCc1ccccc1,.,2,2,.,.
COc1ccc(C2CNC(=O)C2)cc1OC1CCCC1 (stereo not given),-4,-4,70*!,-2,71*!
NC(N)=NCCCC(NC(=O)c1ccccc1)C(=O)Nc1ccc([N+](=O)[O-])cc1 (stereo not given),-5,-12,-1,-5,75*
COc1ccc(NC(=O)N2CCC(C(=O)c3ccc4c(c3)OCCO4)CC2)cc1,-2,33*,-1,-4,7
COc1ccc(-n2nnnc2C2CCN(S(=O)(=O)c3ccc(NC(C)=O)cc3)CC2)cc1,.,-4,2,.,.
COCCn1c(=O)[nH]c2cc(C(=O)OC)ccc2c1=O,1,12,1,21,-5
CCOC(=O)c1sc(NC(=O)CSc2nc(C)cc(C)n2)c(C#N)c1C,-2,1,0,-2,4
O=C(CN1CCNCC1)N1CCOCC1,-5,.,.,-2,.
CCOc1ccc2nc(N3CCCC(C(=O)Nc4ccc(OC)c(Cl)c4)C3)sc2c1 (stereo not given),.,16,.,.,.
CC(=O)Nc1cc[n+](C(C)C(=O)c2ccccc2)cc1 (stereo not given),-7,-10,2,-5,5
CCOc1cc(C(=O)O/N=C(\N)c2ccc([N+](=O)[O-])cc2)cc(OCC)c1OCC,?,4,0,76*,-4
O=C(CSc1nnc(C2CC2)n1Cc1ccccc1)N1CCN(S(=O)(=O)c2ccccc2)CC1,-3,-1,1,6,-5
CN(C)/C=N/c1cc(=O)[nH]c(=O)n1Cc1ccccc1,-2,6,0,-24,40*
Cc1ccnc(SCCn2c(N3CCCCC3)nc3c2c(=O)[nH]c(=O)n3C)n1,.,31*,0,.,-3
Cc1ccc(NC(=O)c2nc(-c3ccncc3)no2)c(Cl)c1,.,3,0,.,.
Cc1sc2c(c1C)c(=O)n(Cc1ccccc1)c(=O)n2CC(=O)Nc1cccc(Cl)c1,.,-5,1,.,.
Cn1c2ccccc2c2ncn(CCCN3CCOCC3)c(=O)c21,-2,38*,0,-6,-1
O=C(Nc1cccc(Cl)c1)c1cc(S(=O)(=O)N2CCOCC2)cs1,1,-14,0,-20,35*
SMILES,D2 ag-1,D2 PAM-1,D2 ag-2,D2 PAM-2,D2 antagonist
O=C(Cc1ccccc1)NCCSCc1ccc(Cl)cc1,-4,-6,-1,0,8
COc1ccc(CCN2CCC(CNC(=O)c3cnn(-c4ccc(C)cc4)c3C3CCN(C(=O)OC(C)(C)C)CC3)CC2)cc1,.,-11,0,.,.
CCCN1CCC(=O)N([C@H](COc2ccccc2)Cc2ccccc2)CC1,-1,-4,1,-19,39*
COc1ccc(CN(Cc2ccco2)C(=O)COc2ccc(Cl)cc2C)cc1,.,.,1,.,.
CCc1nnc(NC(=O)CSc2nnc(-c3ccncc3)n2C)s1,-3,31*,1,-5,-16
O=C(Cc1cn2ccsc2n1)OCc1nc2ccccc2s1,-2,-10,-1,-35,-6
O=C(Nc1nc2ccc(F)cc2s1)C1CCN(S(=O)(=O)c2cc([N+](=O)[O-])ccc2Cl)CC1,11,-2,1,?,15
CCOC(=O)Cn1c(=O)n(CC2CCCO2)c2nc(-c3ccc(OCC)cc3)nc(C(N)=O)c21 (stereo not given),.,-4,-2,.,.
Cc1cn(C)c(CC(=O)NCc2cccc(Cl)c2)c1C(=O)O,.,16,1,.,.
CCOc1ccccc1CNC(=O)Cn1c(-c2ccccc2)cc(C(C)=O)c1C,.,-9,0,.,.
Cc1ccccc1C(=O)Nc1ccnn1C1CCN(Cc2ccncc2)CC1,-5,-18,1,3,31*
COc1ccc(C)cc1NC(=O)c1ccc(CN2CCc3ccccc3C2)cc1,-1,-13,1,-14,26
COc1ccc(CN2CCN(Cc3ccccc3F)CC2)c(OC)c1,-4,-4,-2,-16,5
COc1ccccc1COC(=O)c1cccc(S(=O)(=O)N2CCCC2)c1,-3,7,0,-28,42*
COc1ccc(-n2ncc(C(=O)NCc3ccccc3)c2C2CCN(C(=O)OC(C)(C)C)CC2)cc1,.,2,0,.,.
Cc1ccc(CNC(=O)c2cc3cc(C)ccc3n2C)cc1,.,17,2,.,.
CC1CCN(c2nc(-c3ccccc3)cc(C(F)(F)F)n2)CC1,-1,4,0,10,5
CCN1C(=S)SC(=O)C1=C1C=C(C)OC(C)=C1,-1,4,2,-1,57*
COc1ccc(OC)c(N(C(=O)c2snc(C(N)=O)c2N)C(C(=O)NCc2ccccc2)c2ccc(O)cc2)c1 (stereo not given),0,-3,1,1,43*
O=C(NC1CCN(Cc2ccccc2)CC1)c1cccc(S(=O)(=O)Nc2ccc(F)cc2)c1,2,-28,0,-6,45*
CC(=O)c1cccc(NC(=O)c2cc3nc(-c4ccc(Br)cc4)cc(C(F)(F)F)n3n2)c1,.,6,1,.,.
COc1ccc([N+](=O)[O-])cc1NC(=O)CC(c1ccccc1)c1ccccc1,-3,.,.,0,.
CCOCc1nnc(NC(=O)c2ccc(OC)cc2)s1,2,-7,1,-5,33*
CCCCS(=O)(=O)CC(COc1ccccc1)OC(=O)c1ccccc1 (stereo not given),-3,1,1,-6,35*
CC(C)(C)NCCOc1ccc2ccccc2c1,-2,-21,3,-11,45*
COc1ccccc1N1CCN(CC(=O)Nc2cc(F)ccc2C)CC1,-1,-23,0,-32,86*
